# Laboratory results: paper PMC4336329 (PLoS ONE, 2015)
# The whole screen tested about 310,000 compounds, of which about 2,200 (0.71%) showed an effect of 50% or more. Effects have a minus sign here. The sample as a whole holds a higher share of strong results than the screen did.
# Target: human ether-à-go-go-related gene (hERG) potassium channel (human, UniProt Q12809)
# Experiment: primary screen, population patch clamp on CHO cells stably expressing hERG; higher = less effect of the substance
# Chain of human ether-à-go-go-related gene (hERG) potassium channel (Q12809 whole entry, looked up): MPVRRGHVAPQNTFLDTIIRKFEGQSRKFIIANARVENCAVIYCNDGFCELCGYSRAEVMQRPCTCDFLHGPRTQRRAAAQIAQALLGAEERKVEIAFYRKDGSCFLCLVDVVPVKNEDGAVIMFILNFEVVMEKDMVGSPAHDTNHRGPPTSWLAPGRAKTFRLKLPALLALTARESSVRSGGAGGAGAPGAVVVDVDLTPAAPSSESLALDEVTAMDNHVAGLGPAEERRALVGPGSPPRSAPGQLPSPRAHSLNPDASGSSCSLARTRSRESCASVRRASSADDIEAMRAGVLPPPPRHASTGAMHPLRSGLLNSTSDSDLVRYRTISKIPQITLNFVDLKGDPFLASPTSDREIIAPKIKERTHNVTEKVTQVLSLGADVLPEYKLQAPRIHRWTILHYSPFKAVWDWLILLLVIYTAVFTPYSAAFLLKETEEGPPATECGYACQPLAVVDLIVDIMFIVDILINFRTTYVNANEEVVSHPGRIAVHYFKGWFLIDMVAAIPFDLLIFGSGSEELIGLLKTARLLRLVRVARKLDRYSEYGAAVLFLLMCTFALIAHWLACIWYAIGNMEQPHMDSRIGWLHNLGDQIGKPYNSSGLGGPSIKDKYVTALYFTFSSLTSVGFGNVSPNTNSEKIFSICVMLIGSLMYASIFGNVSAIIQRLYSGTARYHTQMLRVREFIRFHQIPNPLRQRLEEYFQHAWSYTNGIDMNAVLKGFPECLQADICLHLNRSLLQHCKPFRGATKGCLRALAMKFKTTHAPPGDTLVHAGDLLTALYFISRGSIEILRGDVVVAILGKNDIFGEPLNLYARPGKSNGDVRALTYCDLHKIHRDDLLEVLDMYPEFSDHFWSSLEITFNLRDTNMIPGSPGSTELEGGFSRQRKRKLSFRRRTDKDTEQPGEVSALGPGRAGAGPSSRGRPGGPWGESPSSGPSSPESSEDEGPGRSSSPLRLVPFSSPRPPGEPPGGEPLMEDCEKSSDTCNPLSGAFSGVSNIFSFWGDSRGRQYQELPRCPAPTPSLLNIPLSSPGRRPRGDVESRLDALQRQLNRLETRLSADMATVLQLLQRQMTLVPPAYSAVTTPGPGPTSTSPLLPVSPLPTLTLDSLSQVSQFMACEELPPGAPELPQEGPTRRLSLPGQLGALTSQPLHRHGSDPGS
row,SMILES,"hERG current change (%, negative = inhibition) at 1uM [%]"
1,O=C(O)CCC(=O)NNC(=O)c1cccs1,15.5
2,COc1ccc(C(=O)OCc2nnc(-c3ccccc3)o2)cc1S(=O)(=O)N1CCOCC1,4.07
3,CCOC(=O)C1(Cc2ccc(Cl)cc2)CCN(Cc2cnc(N)nc2)CC1,-60.6
4,COc1ccc(C2NN=C(c3ccc(C)cc3)S2)cc1OC (stereo not shown),16.1
5,O=C1OC(N2C(=O)CC[C@H]2C(=O)Nc2ccc(F)c(F)c2)c2ccccc21 (stereo partly shown),8.61
6,COC(=O)Cc1ccc(NC(=S)N2CCN(C(=O)C3CCCO3)CC2)cc1 (stereo not shown),5.7
7,CSC(=NC#N)N1CCN(c2ccc([N+](=O)[O-])cc2)CC1,-80.9
8,Cc1cc(=O)n(C)c(=O)n1CCCCOc1ccc([N+](=O)[O-])cc1,-66.8
9,COc1ccc2c(ccc[n+]2CC(=O)c2ccc(C)cc2)c1.[Br-],8.14
10,Cc1ccccc1C(=O)Nc1ccnn1C1CCN(Cc2cccnc2)CC1,-48.9
11,CCN1CCc2c(sc(NC(=O)c3ccc(C(=O)c4ccccc4)cc3)c2C(N)=O)C1.Cl,-7.72
12,CN(C)c1ccc(NS(=O)(=O)c2ccc(Cl)cc2)cc1,6.28
13,Cc1ccc(C2=NN(CC(=O)O)C(=O)CC2)cc1,-9.99
14,CCOC(=O)N1CCN(C(=O)CSCC(=O)Nc2nc(-c3ccc(C)cc3)cs2)CC1,1.87
15,COc1ccc(/C=C2\SC(=S)N(CC(=O)NC3CCS(=O)(=O)C3)C2=O)cc1 (stereo not shown),17.2
16,Cc1ccc(NC(=O)c2cc(C)on2)cc1,6.42
17,CC1CCCCN1C(=O)CN1CCC(c2nc3ccc(Cl)cc3[nH]2)CC1 (stereo not shown),1.51
18,COc1ccc(C(=O)C2CCN(C(=O)c3ccc(F)cc3)CC2)cc1,2.02
19,O=[N+]([O-])c1ccc(CN2CCOCCOCCN(Cc3ccc([N+](=O)[O-])cc3)CCOCC2)cc1,-86.9
20,N#Cc1ccc(CN2CCN(C(=O)c3ccc(S(=O)(=O)N4CCCCCC4)cc3)CC2)cc1,-5.24
21,Cc1cc(C)nc(SCc2nnc(SCC(N)=O)n2Cc2ccco2)n1,-3.7
22,Cc1c(CN(C)C)c2c(n1Cc1ccccc1)C(=O)c1ccc(Br)cc1-2.Cl,-16.4
23,Cc1cccc(/C=N/n2c(-c3ccccn3)n[nH]c2=S)c1,14.4
24,CC(C)C(C)NC(=O)CSc1nnc(-c2c[nH]c3ccccc23)o1 (stereo not shown),4.32
25,N=c1nc(N)nc2n1NC(c1ccc(F)cc1)=CS2,-3.69
26,Cc1cc(OC(C)C(=O)NCCCn2ccnc2)c2c(C)c(C)c(=O)oc2c1 (stereo not shown),-51.6
27,Cc1cccc(NC(=O)CN2CCN(C(=O)C3CCCO3)CC2)c1C (stereo not shown),5.32
28,O=C(N/C(=C\c1ccc(Br)cc1)C(=O)N1CCOCC1)c1ccc([N+](=O)[O-])cc1,-81.6
